Screens from PubChem BioAssay.
SARS PLP yeast: blocks SARS-CoV papain-like protease in a yeast assay | S. cerevisiae expressing SARS-CoV PLpro, growth rescue | actives 0.19% (n = 330,000) | Potency, µM (series often up to 32.9 µM), usual class: activators; calls by dose curve; also: nearly all actives have a fitted effect of over 55% in size
AmpC detergent: blocks E. coli AmpC beta-lactamase in detergent assay; AID 485294; actives 0.041% (n = 370,000); Potency, µM (top dose mostly 114 µM), usual class: inhibitors; AmpC hydrolysis of nitrocefin, absorbance 480 nm, 0.01% Triton; P00811; also: nearly all actives have a fitted effect of over 25% in size
Target sequence (P00811 whole entry, looked up): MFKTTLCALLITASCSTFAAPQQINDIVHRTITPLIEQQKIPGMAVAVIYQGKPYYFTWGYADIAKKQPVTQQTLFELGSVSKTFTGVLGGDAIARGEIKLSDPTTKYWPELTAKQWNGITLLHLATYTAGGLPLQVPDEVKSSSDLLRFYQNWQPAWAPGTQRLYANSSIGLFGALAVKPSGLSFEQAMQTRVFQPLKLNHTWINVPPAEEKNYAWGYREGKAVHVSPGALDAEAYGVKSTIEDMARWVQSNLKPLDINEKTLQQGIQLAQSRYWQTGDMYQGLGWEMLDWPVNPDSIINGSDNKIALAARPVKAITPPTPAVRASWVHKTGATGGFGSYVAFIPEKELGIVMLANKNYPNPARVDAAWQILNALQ
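AmpC (5.3 nM in the dispensed reagent) in 20 mM phosphate pH 7.0 with 0.01% (detergent screen) or 0.0001% Triton X-100 was preincubated with compounds for 15 min at room temperature. Nitrocefin was then added from an 800 uM solution, and hydrolysis was followed at 480 nm.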
AmpC inh no detg: blocks E. coli AmpC beta-lactamase in detergent-free assay; P00811; actives 0.52% (n = 330,000); AID 485341; Potency, µM (doses to about 57.1 µM), actives largely listed as inhibitors; AmpC nitrocefin hydrolysis, absorbance 480 nm, 0.0001% Triton; also: nearly all actives have a fitted effect of over 20% in size
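20 mM phosphate pH 7.0 + 0.01% (detergent screen) or 0.0001% Triton X-100; 5.3 nM AmpC reagent; cpd preinc 15 min RT; nitrocefin (800 uM stock) to start; A480 q20 s × 4 min; Activity was normalised to no-enzyme and no-compound control wells.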
AMA1 RON2 block: inhibitors of Plasmodium falciparum AMA1-RON2 interaction. Potency, µM (doses to about 58.2 µM), hits mostly inhibitors. actives 0.2% (n = 360,000). AlphaScreen AMA1-biotinylated RON2 peptide binding. AID 720542; also: nearly all actives have a fitted effect of over 45% in size
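AMA1 (3D7) with his tag at 25 nM final met compounds first, then biotinylated RON2 peptide at 25 nM; detection used donor plus acceptor beads, 10 µg/mL apiece, read by AlphaScreen after 30 min at room temperature.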
CHX counter: affects cycloheximide protein synthesis inhibition readout, counter-screen; cell reporter, cycloheximide protein synthesis inhibition counterscreen; max response, %; actives 12% (n = 300,000); in the data active = max response mostly above about 13%, no sharp cut-off; inactive = mostly below about 14%; also: read at 38.3 µM for the half of the compounds with a filed dose
Shiga toxin inh: inhibitors of Shiga toxin in Vero cells. Vero cells, Shiga toxin protein synthesis inhibition reporter. inhibition, % at 38.7 µM. actives 9.2% (n = 290,000). AID 2315; in the data active = inhibition mostly above about 28%, no sharp cut-off; inactive = mostly below about 43%
Numbers stand for hits; – = inactive; ? = inconclusive; · = no result given. The entries come from a sample that favours hits as a whole. Unless noted, calls follow the shape of the dose curve; as a rule, active = well fitted curve in the direction sought with a large enough effect; inconclusive = small, poorly fitted or top-dose-only effect, or another doubt; inactive = no such curve, though single readings can be large; an effect the other way counts as inactive or inconclusive.

SMILES | SARS PLP yeast | AmpC detergent | AmpC inh no detg | AMA1 RON2 block | CHX counter | Shiga toxin inh
C=CCn1c2ccccc2c(=O)c2cc(C#CC3(O)CCCCC3)ccc21 | – | – | – | – | 44 | 55
CCN(CC)c1ccc2cc(-c3nnc(Nc4ccc(C)cc4)s3)c(=O)oc2c1 | · | – | · | · | – | –
O=C(/C=C\c1ccco1)Nc1nc(-c2ccccc2)cs1 | – | – | – | – | 71 | 78
CC1CN/C(=C\C(=O)c2ccccc2)C(=O)N1 (stereo not given) | – | – | – | – | 44 | –
Cc1cccc(NC(=S)Nn2cnnc2)c1C | – | – | – | – | 38.4 | –
CC(=O)Nc1cc(C(=O)NCCN2CCN(Cc3ccccc3)CC2)ccc1Sc1ccc(C)cc1 | – | – | – | – | – | –
O=C(COc1ccccc1)Nc1nnc(S(=O)(=O)N2CCCC2)s1 | – | ? | – | – | – | –
OCC1CCCN(C(=S)NCCc2ccccc2)C1 (stereo not given) | – | – | – | – | 33 | –
O=S(=O)(Cc1cc(Cl)nc(-c2ccncc2)n1)c1ccccc1 | – | – | – | – | – | –
c1ccc(CNc2nc(-c3cccnc3)cs2)cc1 | – | – | – | – | 34.1 | –
COc1cccc(CC2(CO)CCCN(Cc3ccc(CO)o3)C2)c1 (stereo not given) | – | – | – | – | – | –
Cc1ccc(N=Nc2c(N)nn3c(C)cc(C)nc23)cc1 | – | – | – | – | 20.9 | –
CC(=O)c1ccc(N2C(=O)NC3(CCCCC3)C2=O)cc1 | – | – | – | – | 14 | 74
Cc1cccc(-n2ccnc2SCC(=O)Nc2nccs2)c1 | – | – | – | – | 29.0 | –
COc1ccccc1CNc1ncc(-c2ccc(F)cc2)n1C | – | – | – | ? | 7.6 | –
CC(=O)NS(=O)(=O)c1ccc(N=NN2CCCCC2)cc1 | ? | – | – | – | – | –
O=C(Nc1ccc(-n2ccc(C(F)(F)F)n2)cc1)Nc1cccc(Cl)c1 | – | – | – | · | 30.7 | 49.9
Cc1cccc(C)c1NC(=O)COC(=O)COc1ccc2c(C)cc(=O)oc2c1 | – | – | – | – | – | –
COc1ccc(CC(=O)c2ccc(OC3OC(CO)C(O)C(O)C3O)cc2O)cc1 (stereo not given) | – | – | – | – | 14 | 84
COc1ccc2c(c1OC)C(=O)N1N=C(c3ccc(Cl)cc3)CC21 (stereo not given) | – | ? | – | – | 13 | –
O=C(CSc1ccsc1[N+](=O)[O-])N1CCCCCC1 | – | – | – | – | – | –
c1cncc(-c2nc3cc4ccccc4cc3[nH]2)c1 | – | – | – | – | 45 | 62
COc1ccc(-c2noc(C3CCCN(C(=O)Nc4ccccc4F)C3)n2)cc1 (stereo not given) | – | – | – | – | 38 | –
O=C(Nc1ccccc1)O/N=C/c1ccccc1Cl | ? | – | – | – | 54.4 | 63.9
Cc1ccc(CSc2cc(C)[nH]c(=O)n2)cc1 | – | – | – | – | – | 25.5
SMILES | SARS PLP yeast | AmpC detergent | AmpC inh no detg | AMA1 RON2 block | CHX counter | Shiga toxin inh
Cc1nnc(SCC(=O)Nc2nc(-c3ccccc3)cs2)n1N | – | – | – | – | – | –
O=C(c1ccccc1Cl)N1CCC(N2CCC(C(=O)N3CCCC3)CC2)CC1 | – | ? | – | – | 23.7 | –
O=C(CSc1nnc2ccccn12)c1ccc2c(c1)OCCO2 | – | ? | – | – | 25 | 37
COc1ccc(/C=C\C(=O)Oc2cccc(/C=N/NC(=O)Cc3ccc(OC)c(OC)c3)c2)cc1 | – | – | – | – | 65 | 46
CCCC(C(=O)NC(C)(C)C)N(C(=O)c1snc(C(N)=O)c1N)c1ccc2c(c1)OCCO2 (stereo not given) | – | ? | – | – | 56 | 114
Cc1ncc([N+](=O)[O-])n1CC(=O)Nc1ccc(F)cc1F | – | – | – | – | – | –
COc1ccc(C(C(=O)NC(C)(C)C)n2c(=O)c(-c3ccco3)nc3ccccc32)cc1 (stereo not given) | · | · | · | – | · | ·
CCOc1cccc2sc(NN)nc12 | – | ? | – | – | – | –
CCCOc1ccccc1/C=N/NC(=O)C1CC1 | – | – | – | – | – | –
O=C(CSc1ccc2ccccc2n1)c1ccccc1 | – | – | – | – | 53 | 90
COc1ccc2nc(SCC(=O)Nc3ccc(S(=O)(=O)Nc4onc(C)c4C)cc3)[nH]c2c1 | – | – | – | – | – | –
CN(Cc1ccccc1)c1cc2c(c3c1ccn3C)C1CCC2O1 (stereo not given) | · | · | · | 14.1µM | · | ·
COc1ccccc1CC(=O)Nc1ccc(-c2noc(COc3cccc(C)c3C)n2)cc1 | – | ? | – | – | – | –
O=C(CSc1ccc2ccccc2n1)N/N=C/c1ccccc1O | – | – | – | – | 32 | 60
CCOC(=O)c1cnc(-n2nc(C)cc2C)nc1NC | – | – | – | – | 32 | –
CC1CCN(c2ccc(/C=N\Nc3nncn3N)cc2[N+](=O)[O-])CC1 | – | ? | – | – | – | –
Cc1cc(S(=O)(=O)NCc2ccccc2)ccc1OCC(=O)Nc1cccc([N+](=O)[O-])c1 | – | – | – | – | – | –
Oc1ccc(Nc2nc(-c3ccc(Cl)cc3)nc3ccccc23)cc1 | · | – | · | · | – | –
CCOc1ccc(Nc2nc(-c3cccnc3)cs2)cc1 | – | – | – | – | 40.2 | 57.4
CCCCNC(=S)Nc1ccc2nc3n(c(=O)c2c1)CCCCC3 | – | – | – | – | 22 | –
S=C(NCCc1ccccc1)N1CCN(C(=S)NCCc2ccccc2)CC1 | – | – | – | – | · | ·
CC1=CC(C)(C)N(S(=O)(=O)c2ccc(C)cc2)c2ccc(C)cc21 | – | ? | – | – | – | –
COc1ccc(-c2nc(CNS(=O)(=O)c3ccc(C)cc3)cs2)cc1 | · | – | · | · | · | ·
Cc1ccc(NC(=O)CSc2n[nH]c(N)n2)cc1S(=O)(=O)N1CCOCC1 | – | – | – | – | – | –
CCOc1ccc(S(=O)(=O)N(CC(=O)NC2CCCCC2C)Cc2ccco2)cc1 (stereo not given) | – | – | – | – | – | –
SMILES | SARS PLP yeast | AmpC detergent | AmpC inh no detg | AMA1 RON2 block | CHX counter | Shiga toxin inh
CCN(C(=O)C1CCN(c2nc(-c3ccc(OC)cc3)no2)CC1)c1ccccc1 | ? | – | – | – | – | –
C=C(C)CN(CC)CCC(=O)Nc1ccc(OC)cc1OC | – | – | – | – | – | –
Cc1sc2nc(-c3ccco3)oc(=O)c2c1C | – | ? | – | – | – | –
COc1ccc(/C=N/NC(=O)c2ccccc2O)cc1Cn1cc([N+](=O)[O-])cn1 | – | – | 6.3µM | – | 24 | –
CC(C)(C)n1cc(C(=O)c2ccc3ccccc3c2O)cn1 | – | – | – | – | – | 46
CSc1nsc(SCC(=O)Nc2ccc(OC(C)=O)cc2)n1 | – | – | – | – | 27 | –
